This is a sample that favours compounds with a hit; in the whole collection about 2.2% have one here.
FUS suppressor: rescues growth of FUS-expressing yeast. S. cerevisiae FUS-expressing, growth rescue, OD600, 24 h. AID 1347120. 390,000 tested, 0.24% active. Potency, µM (series often up to 76.6 µM), hits mostly activators;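 further: plate controls were DMSO vehicle for no effect and reference control for full effect; nearly all actives have a fitted effect of over 55% in size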
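Absorbance at 600 nm, taken 24hr after compound addition, measured rescue of FUS-yeast growth at 30C. Induction used 2% galactose with seeding at OD 0.005. Controls: CP55940 from 92uM final, DMSO only.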
TDP43 rescue: inhibitors of TDP-43 toxicity in yeast; TDP-43 expressing yeast growth rescue, BacTiter-Glo, 24 h; Potency, µM (highest dose often 46.1 µM), inactives show top-dose growth rescue (activation), hits mostly activators; 410,000 tested, 1.8% active; AID 652104; further: % of control where 0% means no effect; nearly all actives have a fitted effect of over 50% in size
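Yeast cells expressing TDP-43 under galactose induction are exposed to compounds for 24 hr at 30 deg C. BacTiter-Glo luminescence measures growth, so protective compounds score as activators.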
Mito fusion act: inhibitors of mitochondrial division or activators of mitochondrial fusion; S. cerevisiae fusion-defective mutant growth rescue, CellTiterGlo 48 h; Potency, µM (doses to about 46.1 µM), inactives show at the highest dose growth rescue (activation), most hits filed as activators; 320,000 tested, 0.23% active; further: % of control where 0% means no effect; nearly all actives have a fitted effect of over 45% in size
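Compounds are tested for their ability to restore growth of mitochondrial fusion-defective yeast strains at non-permissive 37C in YPEG medium over 48 hours. Viability is quantified by luciferase luminescence.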
Abeta rescue: compounds reversing amyloid beta toxicity in yeast; yeast expressing A-beta42, growth rescue, OD600, 48 h; response scale: 0% DMSO, 100% iron-clioquinol control; Potency, µM (doses to about 46.1 µM), most hits filed as activators; 410,000 tested, 0.063% active; further: nearly all actives have a fitted effect of over 55% in size
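Yeast A-beta toxicity model in growth medium with pinned compounds, 48 h at 30 C; growth read as absorbance at 600 nm. Normalized to FeCl3/clioquinol equimolar mix (positive) and DMSO (negative).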
aSyn rescue: rescues yeast growth from alpha-synuclein toxicity. Yeast expressing alpha-synuclein, growth rescue, BacTiter-Glo, 24 h. Potency, µM (titrated, usually from 46.1 µM), for the others: at the top dose growth rescue (activation), actives largely listed as activators. 370,000 tested, 0.14% active; further: % of control where 0% means no effect; nearly all actives have a fitted effect of over 65% in size
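Screening used galactose-induced yeast with toxic alpha-synuclein levels, exposed to compound for 24 hr at 30 deg C. Cell growth, read with BacTiter-Glo luminescence, gave the measured signal.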
Starred values were filed as active, the others as inactive; i = inactive; ? = inconclusive; . = no result given; [ ] = remark or other dose. The call rests on the fitted dose curve; in most records, active means well fitted curve in the direction sought with a large enough effect; inconclusive means small, poorly fitted or top-dose-only effect, or another doubt; inactive means no such curve, though single readings can be large; an effect the other way counts as inactive or inconclusive. Potency means the concentration at half of the fitted maximal effect.

SMILES | FUS suppressor | TDP43 rescue | Mito fusion act | Abeta rescue | aSyn rescue
O=C(NC(=S)NNC(=O)c1ccco1)c1ccccc1 | i | ? | 5% | ? | 13µM*
COc1cccc(C2CC(=O)Nc3c2ccc(C)c3C)c1OC (stereo not drawn) | i | 18µM* | . | i | .
CCOC(=O)CSc1nc2ccccc2n1CC(=O)NC(C)(C)C | i | -19% | -1% | i | 8%
Cc1coc2c(C)c3oc(=O)cc(-c4ccccc4)c3cc12 | i | -14% | . | i | 10%
COc1cc2ccccc2cc1C(=O)N1CCN(c2nc3c(F)cc(F)cc3s2)CC1 | ? | 16µM* | . | i | .
Cc1cc(SCC(=O)NC(=O)NCc2ccco2)nc2ccccc12 | ? | ? | -3% | i | -1%
COc1ccccc1NC(=O)CSc1ccc(-c2ccco2)nn1 | i | ? | 10% | i | -4%
CC(=O)c1cc(-c2ccc(F)cc2)n(CCC(=O)NCc2ccc(C)cc2)c1C | i | 18% | . | i | .
CN(C(=O)CSc1nnc(-c2ccccc2F)o1)C1CCCCC1 | i | ? | . | i | .
CCCSc1nnc(Sc2nnnn2-c2ccccc2)s1 | i | 18µM* | 0% | i | 0%
O=C(c1ccncc1)N(c1ccc2oc3c(c2c1)CCCC3)S(=O)(=O)c1ccc(F)cc1 | i | ? | 18µM* | i | 7%
O=C(NCc1ccc2c(c1)OCO2)c1ccc(COc2cccc(Cl)c2)o1 | i | 14µM* | ? | ? | ?
CC(NC(=O)c1ccco1)c1cccc2ccccc12 (stereo not drawn) | i | 20µM* | 3% | i | -1%
COc1ccc(Cl)cc1NC(=O)c1c(NCc2cccnc2)sc2c1CCC(C)C2 (stereo not drawn) | i | 22µM* | . | i | .
O=C(Nc1ccccc1)N1CCN(c2ccccc2)CC1 | i | 8.9µM* | . | i | -2%
c1cc2c(cc1Cc1cncc(Cc3ccc4c(c3)OCO4)c1)OCO2 | . | . | . | . | -8%
Cc1ccc(C(C)C)c(OCC(=O)NCC2(N3CCOCC3)CCCCC2)c1 | i | 8% | . | i | .
C=C(C)n1c(=O)n(Cc2ccccc2C)c2ccccc21 | i | 11µM* | 5% | i | 0%
COC(=O)[C@]1(C#N)CC(=O)N(Cc2ccc(Cl)cc2)[C@@H]1c1ccccc1 | i | . | . | . | .
Fc1ccc(CSc2nnc(-c3cnccn3)n2Cc2ccco2)cc1 | i | ? | -1% | i | 4%
CC(C)C(=O)N1CCN(c2ccc([N+](=O)[O-])cc2Cl)CC1 | . | ? | 0% | i | -9%
Cc1c(C(=O)N2CCN(S(=O)(=O)c3cc(F)ccc3F)CC2)oc2ccccc12 | i | 14µM* | 4% | i | 9%
COCCNC(=S)N/N=C(\C)c1cccc(C(F)(F)F)c1 | i | -18% | 12% | 11µM* | -12%
COc1cccc(-n2c(C)nc3c(cnn3-c3ccc(C)c(C)c3)c2=O)c1 | i | 22µM* | . | i | .
C[C@H](NC(=O)[C@@H]1CCCN1C(=O)OC(C)(C)C)c1ccccc1 | i | 14% | . | i | -17%
SMILES | FUS suppressor | TDP43 rescue | Mito fusion act | Abeta rescue | aSyn rescue
CCOc1cc(/C=C2/C(=O)ON=C2C)ccc1O | i | 18µM* | -14% | ? | 4%
Cc1cccc2sc(NNC(=O)c3ccc4c(c3)OCCO4)nc12 | i | 35µM* | -4% | ? | 14%
Nc1cc([N+](=O)[O-])cc2oc(-c3ccccc3)cc12 | i | 35µM* | 20% | i | 11%
COc1ccccc1/C=C1/C(=O)N(c2ccc([N+](=O)[O-])cc2)N=C1C | i | -24% | -6% | i | -1%
CC(C)CC(=O)N1CCN(c2ccc([N+](=O)[O-])cc2Cl)CC1 | i | 13µM* | 22% | i | ?
Clc1ccc(-c2nnc(C3CC3)o2)cc1 | i | 7% | 4% | i | 8%
CCNC(=S)NNC(=O)c1ccccn1 | . | 16% | -11% | i | 2%

High-throughput results: PubChem, National Center for Advancing Translational Sciences (NCATS)
